High-throughput results: PubChem, NMMLSC
MEKK3 PB1 HTS: raises or lowers MEK5 binding to the human MEKK3 PB1 domain; Q99759; bead-based flow cytometry, Alexa488-MEK5 binding to MEKK3; actives lie on both sides; 0 = blocked by unlabeled MEK5, 100 = vehicle; binding response (% of control), % at 10 µM; 290,000 compounds, 1.4% hits;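 active = binding response more than 3 SD above or below the average of its plate-row segment, actives on both sides; inconclusive = wells at one plate position flagged as instrument error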;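 note: Alexa488 bead fluorescence after subtracting the streptavidin-only scavenger bead signal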
MEKK2wt PB1 HTS: raises or lowers MEK5 binding to wildtype human MEKK2 PB1 domain. bead flow cytometry, Alexa488-MEK5 binding to MEKK2 WT; actives lie on both sides. AID 1531. Q9Y2U5. 290,000 compounds, 1.1% hits. binding response (% of control), % at 10 µM; in the data active = binding response below about 67% or above about 130%; inconclusive = no clear call, values can overlap the other calls; inactive = in between
GRK2 aptamer HTS: blocks RNA aptamer binding to human GRK2; P25098; bead flow cytometry, FAM-aptamer displacement from GRK2; inhibition of aptamer binding, % at 10 µM; 330,000 compounds, 0.59% hits;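 active = inhibition of aptamer binding above 40%, roughly 3 SD of noise, on plates passing a quality check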;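 note: median bead fluorescence of bound FAM aptamer so fluorescent compounds give negative values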
Target sequence (P25098 whole entry, looked up): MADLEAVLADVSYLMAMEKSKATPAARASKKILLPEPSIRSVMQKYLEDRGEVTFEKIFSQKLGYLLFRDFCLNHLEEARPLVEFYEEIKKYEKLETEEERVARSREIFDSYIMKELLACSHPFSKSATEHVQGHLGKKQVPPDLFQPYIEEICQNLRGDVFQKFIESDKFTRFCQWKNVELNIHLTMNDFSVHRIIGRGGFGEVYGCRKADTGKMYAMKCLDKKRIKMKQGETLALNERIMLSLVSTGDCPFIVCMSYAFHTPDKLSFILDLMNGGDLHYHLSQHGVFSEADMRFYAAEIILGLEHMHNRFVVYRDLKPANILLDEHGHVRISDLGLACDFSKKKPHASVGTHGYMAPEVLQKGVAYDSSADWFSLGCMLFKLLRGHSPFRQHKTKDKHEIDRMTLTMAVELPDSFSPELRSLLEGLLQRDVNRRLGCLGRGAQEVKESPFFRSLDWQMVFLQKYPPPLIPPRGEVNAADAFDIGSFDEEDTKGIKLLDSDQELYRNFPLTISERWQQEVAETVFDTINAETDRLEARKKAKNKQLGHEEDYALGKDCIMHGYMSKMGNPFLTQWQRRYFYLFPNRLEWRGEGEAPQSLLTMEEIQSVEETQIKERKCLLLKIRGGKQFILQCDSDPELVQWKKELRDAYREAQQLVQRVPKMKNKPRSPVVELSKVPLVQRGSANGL
MEKK2 mut-MEK5: signal of MEK5 binding to mutant human MEKK2 PB1 domain; AID 1530; percent response, % at 10 µM; bead flow cytometry, Alexa488-MEK5 binding to MEKK2 mutant; 290,000 compounds, 0.35% hits; in the data active = percent response above about 24%, passing the limit was not always enough
GRK2 inh confirm: human GRK2 inhibition confirmation, cherry pick 1 | 2,000 compounds, 4% hits | bead-bound GRK2, FAM-aptamer displacement, flow cytometry | shares compounds with GRK2 aptamer HTS | aptamer displacement, % at 10 µM;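 active = aptamer displacement above 40%, near three times the noise of non-fluorescent compounds, on plates passing quality checks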;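 note: negative values mostly reflect intrinsic compound fluorescence rather than true enhancement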
Aptamer quench SP: counter-screen for GRK2 aptamer inhibitors: fluorescent aptamer quenchers. Carboxyfluorescein RNA aptamer on beads, flow cytometry quenching; hits give low values. shares compounds with GRK2 aptamer HTS. 2,000 tested, under 10 active. fluorescence response (% of DMSO), % at 10 µM;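 active = compounds that quench the bead-bound fluorescent RNA probe, cutting fluorescence to under half of the solvent control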;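 note: counterscreen run without GRK2 so only probe quenching by compound is measured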
GRK2 confirm 2: confirmation of human GRK2 inhibitors binding RNA aptamer site; 360 tested, under 10 active; shares compounds with GRK2 aptamer HTS; bead-bound GRK2, FAM-aptamer displacement, flow cytometry; inhibition of aptamer binding, % at 10 µM;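 active = inhibition of aptamer binding above 40%, about triple the noise seen with nonglowing compounds, on plates passing quality control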;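 note: negative values mostly come from compounds that fluoresce themselves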
FAM quench SP: counter-screen for GRK2 binding hits: quenchers of fluorescent RNA aptamer; 360 tested, under 10 active; carboxyfluorescein RNA aptamer beads, flow cytometry quenching; hits give low values; fluorescence response vs DMSO, % at 10 µM; shares compounds with GRK2 aptamer HTS;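 active = response vs DMSO under 50%, meaning signal dropped by over half, treated as fluorescence quencher; inconclusive = no clear call, values can overlap the other calls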;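 note: labelled aptamer on streptavidin beads without GRK2 as a quench counter-screen; 100% = bead fluorescence of DMSO wells and lower means quenching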
Active calls of the source: *; ? = inconclusive; · = no result given. Shown are actives, neighbours in structure and some others; about 2.5% of the full set was active somewhere.

SMILES	MEKK3 PB1 HTS	MEKK2wt PB1 HTS	GRK2 aptamer HTS	MEKK2 mut-MEK5	GRK2 inh confirm	Aptamer quench SP	others
COc1cc(-c2ccc3c(=O)c4ccccc4sc3c2)cc(OC)c1OC	·	·	100.0*	·	·	·	GRK2 confirm 2=-10.8;FAM quench SP=99.0
Cc1ccc(Cn2c(Cc3ccccc3)nc3ccccc32)cc1	103.0	106.0	96.0*	3.0	1.0	94.7
CCOC(=O)C1=C(CS(=O)(=O)c2ccccc2)NC(=O)NC1c1ccc(OC)c(OC)c1 (stereo not given)	95.0	101.0	40.0	-2.0	1.1	101.1
O=C(O)CC1SC(=Nc2ccc(O)cc2)NC1=O (stereo not given)	112.0	104.0	0.0	0.0	·	·
C=CCn1c(SCC(=O)Nc2ccc(N3CCOCC3)cc2)nnc1-c1ccncc1	103.0	95.0	2.0	-2.0	·	·
CCN(CC)S(=O)(=O)c1ccc(N2CCOCC2)c(NC(=O)COc2ccccc2C#N)c1	71.0	77.0	3.0	-12.0	·	·
Cc1cc(NC(=O)C(C)Sc2nnc(NCc3ccco3)s2)no1 (stereo not given)	·	·	0.0	·	·	·
CC(C)c1c(O)nc(SCc2ccc(F)cc2)[nH]c1=O	108.0	107.0	60.0*	3.0	12.2	130.6
CCOC(=O)C1(CCCc2ccccc2)CCN(Cc2nccn2CC)CC1	99.0	109.0	0.0	1.0	·	·
COc1ccc(C(=O)Nc2cccc(C(=O)NCc3ccco3)c2)cc1	108.0	105.0	0.0	3.0	-1.5	96.0
Cn1c(NCc2ccccc2O)nc2ccccc21	100.0	97.0	45.0*	-2.0	0.9	98.9
CCS(=O)(=O)Nc1cc2c3c(c1)CCN3C(=O)CC2	97.0	95.0	45.0*	-4.0	4.8	102.3
Cc1cccc(-n2c(N)c(-c3nc4ccccc4n3C)c3nc4ccccc4nc32)c1	112.0	98.0	97.0*	2.0	·	·	GRK2 confirm 2=-104.0;FAM quench SP=100.0
COC(=O)C(NC(=O)c1ccco1)(Nc1nc(C2CC2)cs1)C(F)(F)F (stereo not given)	106.0	106.0	90.0*	7.0	-3.8	102.3
CCOC(=O)c1cc(-c2ccccc2C)n(CC2CC(c3cccc([N+](=O)[O-])c3)=NO2)n1 (stereo not given)	·	·	1.0	·	·	·
CCc1cc(Cn2nc(-c3ccccc3)cc2C(=O)NCc2cccs2)on1	·	·	0.0	·	·	·
O=C(Cc1ccccc1)Nc1ccc(NC(=O)c2ccccc2)nc1	93.0	92.0	41.0*	0.0	·	·	GRK2 confirm 2=7.6;FAM quench SP=101.0
CN(C)C1(CN=Cc2cc(Cl)cc([N+](=O)[O-])c2O)CCCCC1	100.0	97.0	4.0	2.0	·	·
Cc1ccc(/C=N/NC(=O)CNC(=O)COc2ccccc2)cc1	105.0	120.0	2.0	20.0	·	·
O=c1[nH]n(-c2ccc(F)cc2)c2ncccc12	107.0	108.0	53.0*	9.0	1.0	103.6
Cc1ccc(CCNC(=O)CC(C)CC2=NS(=O)(=O)c3ccccc3N2)cc1 (stereo not given)	99.0	100.0	65.0*	2.0	-2.9	94.7
O=c1cc(O)n(Cc2ccc(F)cc2)c(=O)[nH]1	104.0	103.0	10.0	2.0	·	·
COc1ccc(C)cc1NC(=O)CNc1ccccc1CN(C)C1CCCCC1	98.0	98.0	0.0	-2.0	·	·
OC[C@@H]1CC[C@@H](Cc2ccc(-c3ccccc3)cc2)O1	·	·	0.0	·	·	·
COc1ccc2c(c1)C(=O)N(c1ccccc1C)C(=O)C2(C)C	76.0	78.0	78.0*	-22.0	1.9	98.9
SMILES	MEKK3 PB1 HTS	MEKK2wt PB1 HTS	GRK2 aptamer HTS	MEKK2 mut-MEK5	GRK2 inh confirm	Aptamer quench SP	others
COc1ccc(Cl)cc1N1C(=O)[C@@H]2C(c3cccc(OC)c3OC)=NO[C@@H]2C1=O	100.0	105.0	6.0	0.0	·	·	GRK2 confirm 2=7.6;FAM quench SP=102.0
Cc1ccc(Oc2nc3ccccn3c(=O)c2/C=C(\C#N)C(=O)NC2CCS(=O)(=O)C2)cc1 (stereo not given)	103.0	102.0	75.0*	6.0	1.4	92.5
Cn1c(=O)n(CCc2ccccc2)c2ccccc21	106.0	108.0	51.0*	13.0	-0.6	100.3
COc1ccc(S(=O)(=O)N(C)Cc2ccc3c(c2)OCCO3)cc1	·	·	42.0*	·	-2.8	99.7
COc1ccccc1NS(=O)(=O)c1cccc(C(=O)N/N=C/c2ccc(N3CCOCC3)cc2)c1	99.0	93.0	2.0	-2.0	·	·
CCCCCCn1c(CN2CCCCC2CC)nc2c1c(=O)n(C)c(=O)n2C (stereo not given)	107.0	106.0	3.0	4.0	-17.1	91.4
CNC(=O)c1[nH]cnc1C(=O)Nc1ccc(C)cc1	102.0	99.0	0.0	1.0	·	·
COC(=O)c1cccc(C23CC4(C2)[C@H](CN(CC2CCCCC2)[C@@H]4c2ccccc2)C3c2ccccc2)c1 (stereo not given in full)	104.0	109.0	85.0*	8.0	-7.9	100.3
COc1ccc(N2CCN(C(=O)NC(=O)c3ccccc3)CC2)cc1	104.0	107.0	57.0*	8.0	·	·	GRK2 confirm 2=5.1;FAM quench SP=96.0
Cc1oc2c(c(C)cc3oc(=O)c(CC(=O)NCCCN4CCCC4=O)c(C)c32)c1C	98.0	100.0	6.0	2.0	0.1	94.3
COc1ccc(C2=NN(C(=O)CSc3ncccn3)C(c3ccc(C)cc3)C2)cc1 (stereo not given)	101.0	89.0	1.0	3.0	·	·
Cn1c(N2CCN(C(=O)Nc3ccc(F)cc3)CC2)nc2ccccc21	121.0	88.0	3.0	5.0	·	·
CCn1nc(C(=O)Nc2cccc(C(F)(F)F)c2)c(Cl)c1Cl	96.0	104.0	53.0*	-2.0	1.1	102.5
Nc1c(C(=O)O)sc2nc3c(cc12)CCCC3	103.0	97.0	4.0	0.0	·	·
CN1CCc2nc3sc(C(=O)C45CC6CC(CC(C6)C4)C5)c(N)c3cc2C1	·	·	51.0*	·	-20.8	93.5
O=C1CN(C(=O)COc2ncnc3ccccc23)c2ccccc2N1	101.0	99.0	1.0	15.0	·	·
COc1cc(Cl)c([C@@H]2C[C@H]3CN(c4ccccc4)C(=O)[C@]34CCCN24)cc1OC	101.0	95.0	70.0*	-5.0	0.0	97.0
CC(=O)NCCn1c(C)cc2ccccc21	101.0	106.0	2.0	5.0	·	·
N=c1c(S(=O)(=O)c2ccc(F)cc2)cc2c(=O)n3ccccc3nc2n1CC1CCCO1 (stereo not given)	97.0	100.0	0.0	4.0	·	·
COc1ccc2c(c1)C=C(C(=O)OCc1cccnc1)CO2	82.0	85.0	0.0	-9.0	·	·
CC(NC(=O)c1ccco1)C(=O)NC(C)c1cc(F)c(Cl)cc1Cl (stereo not given)	94.0	93.0	1.0	-9.0	·	·
COc1cccc(CC2(CO)CCCN(Cc3cn[nH]c3-c3ccccc3)C2)c1 (stereo not given)	104.0	111.0	99.0*	13.0	-3.4	101.7
CCOc1ccc(OCCCC(=O)N(C)CC(=O)Nc2ccccc2Br)cc1	·	·	46.0*	·	-2.0	105.8
